Laboratory results: PubChem BioAssay AID1159580 (chemical genetic matrix, 2015)
Among all 5,500 compounds or so, about 2,000 (36%) were called active. Another 18% or so got no clear call; they are omitted. Rule as the data show it: active = normalized growth mostly below about 0.91 (no sharp cut-off); inconclusive = no clear call, values can overlap the other calls; inactive = mostly above about 0.92. The list shows a part of the results.

Assay: chemical genetic growth profiling, strain panel (AID 1159580);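 also: tested at 20 µM; growth read once vehicle control cultures reached saturation at 30 °C; 1 = growth at the plate median or of vehicle wells; lower values mean less growth of the strain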
Conditions: growth OD

Measured: normalized growth

COC1=CC(C)[C@@H]2C[C@H]3OC(=O)C[C@H]4C(C)=C(OC)C(=O)C([C@@]34C)[C@@]2(C)C1=O (some centres undefined)
inactive: S. cerevisiae deletion strains, locus YKL009W, strain mrt4, hits give low values 1.01 | S. cerevisiae deletion strains, locus YKL068W, hits give low values 1 | S. cerevisiae deletion strains, locus YKL085W, strain MDH1 (second series), hits give low values 1 | S. cerevisiae deletion strains, locus YKL085W, strain MDH1, hits give low values 1 | S. cerevisiae deletion strains, locus YKL160W, strain elf1, hits give low values 1 | S. cerevisiae deletion strains, locus YKL190W, strain CNB1, hits give low values 1.01 | S. cerevisiae deletion strains, locus YKR001C, strain vps1, hits give low values 0.986 | S. cerevisiae deletion strains, locus YKR026C, strain gcn3, hits give low values 0.96 | S. cerevisiae deletion strains, locus YKR091W, strain srl3, hits give low values 0.967 | S. cerevisiae deletion strains, locus YLL001W, strain dnm1, hits give low values 0.969 | S. cerevisiae deletion strains, locus YLL026W, hits give low values 0.985 | S. cerevisiae deletion strains, locus YLL041C, strain sdh2, hits give low values 0.983 | S. cerevisiae deletion strains, locus YLR027C, strain aat2, hits give low values 0.992 | S. cerevisiae deletion strains, locus YLR039C, strain RIC1, hits give low values 1.06 | S. cerevisiae deletion strains, locus YLR058C, strain SHM2, hits give low values 1.02 | S. cerevisiae deletion strains, locus YLR102C, strain apc9, hits give low values 1.02 | S. cerevisiae deletion strains, locus YLR113W, strain HOG1, hits give low values 1.03 | S. cerevisiae deletion strains, locus YLR221C, strain rsa3, hits give low values 1.01 | S. cerevisiae deletion strains, locus YLR258W, strain gsy2, hits give low values 0.968 | S. cerevisiae deletion strains, locus YLR262C, strain YPT6 (second series), hits give low values 0.991 | S. cerevisiae deletion strains, locus YLR262C, strain YPT6, hits give low values 1.16 | S. cerevisiae deletion strains, locus YLR268W, strain sec22, hits give low values 1.04 | S. cerevisiae deletion strains, locus YLR320W, strain mms22, hits give low values 0.975 | S. cerevisiae deletion strains, locus YLR330W, strain CHS5, hits give low values 1.01 | S. cerevisiae deletion strains, locus YLR342W, strain FKS1 (second series), hits give low values 1.01 | S. cerevisiae deletion strains, locus YLR342W, strain FKS1, hits give low values 0.976 | S. cerevisiae deletion strains, locus YLR357W, strain rsc2, hits give low values 0.942 | S. cerevisiae deletion strains, locus YLR370C, strain arc18, hits give low values 0.978 | S. cerevisiae deletion strains, locus YLR371W, strain rom2, hits give low values 1.02 | S. cerevisiae deletion strains, locus YLR384C, strain iki3, hits give low values 0.967 | S. cerevisiae deletion strains, locus YLR418C, strain cdc73, hits give low values 1 | S. cerevisiae deletion strains, locus YML016C, strain PPZ1, hits give low values 1.01 | S. cerevisiae deletion strains, locus YML032C, strain rad52, hits give low values 1.01 | S. cerevisiae deletion strains, locus YML120C, strain ndi1, hits give low values 0.99 | S. cerevisiae deletion strains, locus YML124C, strain tub3, hits give low values 1.01 | S. cerevisiae deletion strains, locus YMR058W, strain fet3, hits give low values 0.976 | S. cerevisiae deletion strains, locus YMR078C, strain ctf18, hits give low values 1.03 | S. cerevisiae deletion strains, locus YMR125W, strain sto1, hits give low values 0.975 | S. cerevisiae deletion strains, locus YMR129W, hits give low values 0.987 | S. cerevisiae deletion strains, locus YMR205C, strain PFK2, hits give low values 0.946 | S. cerevisiae deletion strains, locus YMR223W, strain ubp8, hits give low values 1.01 | S. cerevisiae deletion strains, locus YMR231W, strain pep5, hits give low values 0.973 | S. cerevisiae deletion strains, locus YMR263W, strain SAP30, hits give low values 1.02 | S. cerevisiae deletion strains, locus YMR307W, strain GAS1, hits give low values 1.17 | S. cerevisiae deletion strains, locus YNL067W, strain RPL9B, hits give low values 1.03 | S. cerevisiae deletion strains, locus YNL071W, strain lat1, hits give low values 0.987 | S. cerevisiae deletion strains, locus YNL153C, strain GIM3, hits give low values 1.02 | S. cerevisiae deletion strains, locus YNL183C, strain NPR1, hits give low values 0.988 | S. cerevisiae deletion strains, locus YNL209W, strain ssb2, hits give low values 1 | S. cerevisiae deletion strains, locus YNL233W, strain BNI4, hits give low values 1.03 | S. cerevisiae deletion strains, locus YNL248C, strain rpa49, hits give low values 1.01 | S. cerevisiae deletion strains, locus YNL250W, strain rad50, hits give low values 1.03 | S. cerevisiae deletion strains, locus YNL271C, strain bni1, hits give low values 1.01 | S. cerevisiae deletion strains, locus YNL298W, strain CLA4, hits give low values 1.02 | S. cerevisiae deletion strains, locus YNL307C, strain MCK1, hits give low values 1.01 | S. cerevisiae deletion strains, locus YNL322C, strain KRE1 (second series), hits give low values 0.988 | S. cerevisiae deletion strains, locus YNL322C, strain KRE1, hits give low values 1 | S. cerevisiae deletion strains, locus YNR049C, strain mso1, hits give low values 0.973 | S. cerevisiae deletion strains, locus YNR052C, strain pop2, hits give low values 1.01 | S. cerevisiae deletion strains, locus YOL006C, strain TOP1, hits give low values 1.08 | S. cerevisiae deletion strains, locus YOL012C, strain htz1 2.07 | S. cerevisiae deletion strains, locus YOL147C, strain pex11, hits give low values 1 | S. cerevisiae deletion strains, locus YOR001W, strain rrp6, hits give low values 0.993 | S. cerevisiae deletion strains, locus YOR061W, strain CKA2, hits give low values 1.01 | S. cerevisiae deletion strains, locus YOR069W, strain VPS5, hits give low values 1.01 | S. cerevisiae deletion strains, locus YOR070C, strain gyp1, hits give low values 0.987 | S. cerevisiae deletion strains, locus YOR080W, strain dia2, hits give low values 0.977 | S. cerevisiae deletion strains, locus YOR083W, strain WHI5, hits give low values 1.01 | S. cerevisiae deletion strains, locus YOR106W, strain vam3, hits give low values 0.992 | S. cerevisiae deletion strains, locus YOR136W, strain idh2, hits give low values 1.01 | S. cerevisiae deletion strains, locus YOR144C, strain elg1, hits give low values 1.01 | S. cerevisiae deletion strains, locus YOR184W, strain ser1, hits give low values 1.02 | S. cerevisiae deletion strains, locus YOR231W, strain MKK1, hits give low values 1.04 | S. cerevisiae deletion strains, locus YOR265W, strain rbl2, hits give low values 0.982 | S. cerevisiae deletion strains, locus YOR270C, strain vph1, hits give low values 0.975 | S. cerevisiae deletion strains, locus YOR290C, strain snf2, hits give low values 0.903 | S. cerevisiae deletion strains, locus YOR316C, strain cot1, hits give low values 1.01 | S. cerevisiae deletion strains, locus YPL051W, strain arl3, hits give low values 1 | S. cerevisiae deletion strains, locus YPL078C, strain atp4, hits give low values 0.996 | S. cerevisiae deletion strains, locus YPL106C, strain sse1, hits give low values 0.978 | S. cerevisiae deletion strains, locus YPL240C, strain hsp82, hits give low values 0.987 | S. cerevisiae deletion strains, locus YPL241C, strain CIN2, hits give low values 1.01 | S. cerevisiae deletion strains, locus YPL256C, strain CLN2, hits give low values 1.01 | S. cerevisiae deletion strains, locus YPR119W, strain clb2, hits give low values 1.01 | S. cerevisiae deletion strains, locus YPR141C, strain kar3, hits give low values 1.01 | S. cerevisiae deletion strains, locus YPR163C, strain tif3, hits give low values 1.01 | S. cerevisiae deletion strains, locus YPR167C, strain met16, hits give low values 1 | S. cerevisiae deletion strains, strain wtn01, hits give low values 1.01 | S. cerevisiae strains, strain wild type, hits give low values 1.01
